Screening results as filed in PubChem.
12-LOX inh: ALOX12 (human) lipoxygenase inhibition; Potency, µM (titrated, usually from 108 µM), for inactives: at the top dose activity change, negative = inhibition, actives largely listed as inhibitors; purified 12hLO, xylenol orange hydroperoxide absorbance; 580,000 compounds, 1.1% hits; further: potency means the concentration at half of the fitted maximal effect
Target sequence (P18054 whole entry, looked up): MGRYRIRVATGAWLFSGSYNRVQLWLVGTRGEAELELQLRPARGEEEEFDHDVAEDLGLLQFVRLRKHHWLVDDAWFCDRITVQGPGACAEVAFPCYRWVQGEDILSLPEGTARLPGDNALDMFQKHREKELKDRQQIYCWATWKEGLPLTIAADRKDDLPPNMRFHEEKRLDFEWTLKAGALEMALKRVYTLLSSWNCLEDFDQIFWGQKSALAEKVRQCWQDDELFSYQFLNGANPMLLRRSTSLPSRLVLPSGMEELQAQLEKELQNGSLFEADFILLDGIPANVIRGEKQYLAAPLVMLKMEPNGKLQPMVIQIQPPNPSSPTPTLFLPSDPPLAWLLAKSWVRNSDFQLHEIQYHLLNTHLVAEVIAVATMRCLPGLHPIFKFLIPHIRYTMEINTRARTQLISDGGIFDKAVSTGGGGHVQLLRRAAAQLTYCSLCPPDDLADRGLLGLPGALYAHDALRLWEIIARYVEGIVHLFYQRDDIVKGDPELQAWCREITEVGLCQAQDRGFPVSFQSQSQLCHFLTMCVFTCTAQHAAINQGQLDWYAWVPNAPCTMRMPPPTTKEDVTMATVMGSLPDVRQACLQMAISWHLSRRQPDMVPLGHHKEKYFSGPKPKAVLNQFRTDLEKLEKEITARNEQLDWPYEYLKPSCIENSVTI
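Purified human 12hLO (150 nM final) in 25 mM Hepes, 0.01% Triton X-100, pH 7.0 was preincubated 15 min at room temperature with compound. Then 40 uM arachidonic acid was added, 30 min. Hydroperoxide was read by Fe-XO absorbance ratio 573/405 nm.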
HT1080NT lethal: kills 2HG-producing HT-1080-NT fibrosarcoma cells. HT-1080-NT fibrosarcoma viability, CellTiter-Glo ATP luminescence, 48 h. 360,000 compounds, 1.6% hits. Potency, µM (series often up to 46.1 µM), inactives show top-dose activity, negative = less viability, usual class: cytotoxic;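 further: NT is the 2HG producing partner of a matched IDH1 knockdown line; potency means the concentration at half of the fitted maximal effect; 0% = DMSO-treated cells and -100% = media-only wells without cells; nearly all actives have a fitted effect of over 55% in size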
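Luminescent CellTiter-Glo readout after 48 hours of compound exposure at 37 degrees C defined viability of HT-1080-NT cells. Activity was normalized to DMSO wells and cell-free media wells; concentration-response curves were fitted and assigned curve classes.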
TDP1 cell noCPT: qHTS for Inhibitors of human tyrosyl-DNA phosphodiesterase 1 (TDP1): qHTS in cells in absence of CPT | DT40 Tdp1-/- hTDP1 cells, no CPT, ATP luminescence, 48 h | Potency, µM (highest dose often 46.2 µM), for inactives: at the top dose activity change, negative = growth inhibition, actives largely listed as inhibitors | 420,000 compounds, 15% hits | AID 686978, 2013; further: potency means the concentration at half of the fitted maximal effect; nearly all actives have a fitted effect of over 55% in size
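Luminescent ATP content (CellTiter-Glo) served as the growth readout. Knockout chicken DT40 cells expressing human TDP1 were exposed to compounds without camptothecin for a minimum 48 hr at 37 °C.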
TDP1 cell CPT: growth inhibition of DT40 Tdp1-/-;hTDP1 cells with camptothecin (screen for TDP1 inhibitors). Potency, µM (top dose mostly 46.2 µM), for inactives: at the top dose activity change, negative = growth inhibition, actives largely listed as inhibitors. AID 686979. 420,000 compounds, 12% hits. chicken DT40 Tdp1-/-;hTDP1 cells + 20 nM CPT, ATP luminescence, 48 h; further: potency means the concentration at half of the fitted maximal effect; nearly all actives have a fitted effect of over 55% in size
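Cell growth measured by CellTiter-Glo luminescence after a minimum 48 h, 37 C compound exposure with 20 nM CPT in Tdp1-knockout DT40 cells stably expressing hTDP1, seeded 400/well; qHTS titration format.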
HT1080 IDH1KD tx: kills HT-1080 cells with IDH1 knockdown | HT-1080 IDH1 knockdown viability, ATP luminescence, 48 h | Potency, µM (top dose mostly 46.1 µM), for inactives: top-dose activity, negative = toxicity, most hits filed as cytotoxic | 360,000 compounds, 2% hits;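 further: potency means the concentration at half of the fitted maximal effect; 0% = DMSO wells and -100% = cell-free medium wells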
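% activity derives from luminescence (CellTiter-Glo), normalised to DMSO and no-cell wells. HT-1080-IDH1KD cells, 750/well, had 48 h compound exposure at 37 °C.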
IL1B secr inh: inhibitors of inflammasome signaling (IL-1 beta secretion). THP-1 LPS/ATP IL-1B secretion, AlphaLISA, 16 h; active compounds read low. activity change, % at 57.5 µM. 360,000 compounds, 4.7% hits; in the data active means activity change below about -50%; inconclusive means mostly about -30% to -49%
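Secreted IL-1B measured by AlphaLISA bead assay after 16 h compound exposure of THP-1 cells; compounds (final up to 57.5 uM) added 1 h before LPS (250 ng/mL) and ATP (1.25 mM) stimulation; lower signal means less secretion.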
The depositor's hits bear a star; u = inconclusive; x = no result shown. Shown is part of a subset that was picked to be rich in hits. Unless noted, the call rests on the fitted dose curve; in most records, active means well fitted curve in the direction sought with a large enough effect; inconclusive means small, poorly fitted or top-dose-only effect, or another doubt; inactive means no such curve, though single readings can be large; an effect the other way counts as inactive or inconclusive. Unless noted, on the % scale 0 is the no-effect control and ±100 the full control effect.

SMILES | 12-LOX inh | HT1080NT lethal | TDP1 cell noCPT | TDP1 cell CPT | HT1080 IDH1KD tx | IL1B secr inh
COCC(=O)N1CCC[C@@]2(CCN(Cc3nccs3)C2)C1 | u | x | 3% | 3% | x | x
N#CC1=C(N)C2=CCCC[C@H]2[C@H](c2ccc(Br)cc2)C1(C#N)C#N | x | -4% | u | u | -5% | -95*
CC(C)CN1CC2(CCN(C(=O)c3cc(-c4ccccc4)nn3C)CC2)CC1=O | 17% | x | x | x | x | x
CCN(CC)S(=O)(=O)c1ccc(C(=O)NCCN2C(=O)S/C(=C\c3cccnc3)C2=O)cc1 | -21% | -1% | 18µM* | u | -8% | 15
COC(=O)C1=CN(Cc2ccc(C)cc2)C=C(C(=O)OC)C1c1ccc(F)c(F)c1 | x | -15% | 23µM* | u | -25% | -27
Cc1ccc(F)cc1NC(=O)c1nn(CC(C)C)c(=O)c2ccccc12 | -30% | x | x | x | x | x
Cn1c(SSc2ccc(-c3cccnc3)n2C)ccc1-c1cccnc1 | u | 10µM* | u | u | 12µM* | -98*
C=CCOC(=O)Cn1cnc2c(sc3nc(C)cc(C)c32)c1=O | -1% | -12% | -17% | 5% | -12% | -71*
CCNC(=O)c1ccc(CSc2nc3cccnc3n2Cc2ccc(OC)cc2)cc1 | -13% | x | u | u | x | x
Cc1cc(C(=O)OCc2ccccc2C#N)c(C)o1 | -26% | x | x | x | x | x
CCCCCn1c(NCc2ccccc2OC)nc2ccccc21 | 6% | x | 21µM* | u | x | x
Cc1cc2c(c(C)nn2-c2ccccc2)c(=O)o1 | -13% | 5% | -15% | -3% | 0% | 10
Cc1ccc(C(=O)COC(=O)c2cc3ccccc3[nH]2)c(C)c1 | -9% | x | x | x | x | x
COc1cc(-c2ccno2)ccc1S(=O)(=O)N1CCN(c2cc(C)ccc2C)CC1 | 0% | x | u | u | x | x
CN(C)C(=O)c1ccc(-c2nccc(-n3ccnc3)n2)cc1 | 22µM* | x | -11% | u | x | x
O=C(Nc1cc(F)cc(F)c1)C1CC2CCCC(C1)C2=O (stereo unspecified) | -20% | x | x | x | x | x
COc1ccc(-c2csc(NC(=O)c3ccc(S(=O)(=O)N4CCc5ccccc5C4)cc3)n2)c(OC)c1 | -15% | 0% | 13µM* | u | -9% | 20
CCOC(=O)c1c(C)n(-c2ccccc2)c2ccc(OC(=O)c3ccccc3NC(=O)C(C)C)cc12 | -11% | x | 18µM* | u | x | x
CCCN1CCC(Nc2nc(-c3cccnc3)nc3ccccc23)CC1 | -11% | x | x | x | x | x
CCOc1ccc(-c2c(C)nn3c(C)c(C(=O)NCc4cccc(OC)c4)cnc23)cc1OCC | -20% | x | u | 9.2µM* | x | x
Cc1ccc(C(O)c2ncc(-c3ccc4ccccc4c3)[nH]2)cc1F (stereo unspecified) | u | -19% | 18µM* | 29µM* | -15% | 0
